Assay results: PubChem BioAssay
The source made the active and inactive calls.

Tests used:
[1] = E. coli DRC41 culture turbidity changes, primary screen, E. coli filamentation inducer project, strain DRC41, OD650, 48 h (AID 1152);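 also: E. coli MC1000 strain DRC41 lacking acrAB efflux pump and sulA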; conditions: E. coli DRC41 (acrAB sulA), higher = more signal, called active from +8 up or from −8 down
[2] = small-molecule binders of probe aLefty1, primary screen, biochemical, small-molecule microarray, 635/667 nm fluorescence (AID 1153); conditions: higher = more signal;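 also: score merges spot fluorescence with signal-to-noise ratio from the scanned slide images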
[3] = PSAC antagonists in infected red cells, primary screen, cell-based, P. falciparum Indochina, OD700, 1 h (AID 1154); conditions: P. falciparum Indochina infected RBC osmotic lysis, higher = more signal, called active from +8 up or from −8 down
[4] = PSAC antagonists in infected red cells, primary screen, cell-based, P. falciparum Indochina, OD700, 2 h (AID 1155);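 also: lysis reports solute entry through the parasite surface anion channel PSAC; channel blockers reduce lysis of infected cells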; conditions: P. falciparum Indochina infected erythrocytes, osmotic lysis OD700; higher = more signal, called active from +8 up or from −8 down
[5] = osmotic lysis modulators in infected erythrocytes, primary screen, PSAC antagonist project, cell-based, P. falciparum Indochina, OD700, 3 h (AID 1156); conditions: higher = more signal, called active from +8 up or from −8 down
[6] = PSAC antagonists in infected red cells, primary screen, cell-based, P. falciparum Indochina, OD700, 18 h (AID 1157); conditions: P. falciparum Indochina infected erythrocytes, osmotic lysis OD700, 18 h; higher = more signal, called active from +8 up or from −8 down
[7] = modulators of S6 phosphorylation in cells, primary screen, cell-based, A549, cytoblot, luminescence, serum-stimulated (AID 1158); conditions: A549 phospho-S6 cytoblot, 5 h, higher = more signal;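 also: serum-stimulated A549 lung adenocarcinoma cells; signal is phosphorylated S6 detected by cytoblot immunostaining with HRP secondary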
[8] = target: NADPH oxidase 2 (Homo sapiens) (UniProt P04839); test: NOX2-dependent H2O2 signal modulators, primary screen, NOX inhibitor project, cell-based, HEK293-NOX2, PMA-stimulated, Amplex Red fluorescence (AID 1159); conditions: 45 min, higher = more signal, called active from +8 up or from −8 down; also: test concentration not given here
NADPH oxidase 2 (Homo sapiens), sequence (P04839 whole entry, looked up): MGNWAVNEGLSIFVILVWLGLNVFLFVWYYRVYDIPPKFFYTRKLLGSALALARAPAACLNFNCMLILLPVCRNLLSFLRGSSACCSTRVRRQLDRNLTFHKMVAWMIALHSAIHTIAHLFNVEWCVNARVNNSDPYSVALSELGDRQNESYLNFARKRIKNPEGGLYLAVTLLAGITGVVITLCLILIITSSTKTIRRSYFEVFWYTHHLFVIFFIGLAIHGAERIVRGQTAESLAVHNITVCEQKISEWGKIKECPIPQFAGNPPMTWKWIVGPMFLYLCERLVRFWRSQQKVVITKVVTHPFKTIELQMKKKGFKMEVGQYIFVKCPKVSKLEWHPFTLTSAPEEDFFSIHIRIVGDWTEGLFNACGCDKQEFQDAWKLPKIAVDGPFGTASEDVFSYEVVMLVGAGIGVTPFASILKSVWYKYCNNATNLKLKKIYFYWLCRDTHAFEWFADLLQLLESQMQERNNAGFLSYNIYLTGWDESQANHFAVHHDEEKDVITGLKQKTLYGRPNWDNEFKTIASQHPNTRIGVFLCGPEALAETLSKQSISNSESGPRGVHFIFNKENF

[9] = target: NADPH oxidase 4 (Homo sapiens) (UniProt Q9NPH5); test: NOX4-dependent H2O2 signal modulators, primary screen, NOX inhibitor project, cell-based, HEK293-NOX4, tetracycline-induced, Amplex Red fluorescence (AID 1160); conditions: 45 min, higher = more signal, called active from +8 up or from −8 down
NADPH oxidase 4 (Homo sapiens), sequence (Q9NPH5 whole entry, looked up): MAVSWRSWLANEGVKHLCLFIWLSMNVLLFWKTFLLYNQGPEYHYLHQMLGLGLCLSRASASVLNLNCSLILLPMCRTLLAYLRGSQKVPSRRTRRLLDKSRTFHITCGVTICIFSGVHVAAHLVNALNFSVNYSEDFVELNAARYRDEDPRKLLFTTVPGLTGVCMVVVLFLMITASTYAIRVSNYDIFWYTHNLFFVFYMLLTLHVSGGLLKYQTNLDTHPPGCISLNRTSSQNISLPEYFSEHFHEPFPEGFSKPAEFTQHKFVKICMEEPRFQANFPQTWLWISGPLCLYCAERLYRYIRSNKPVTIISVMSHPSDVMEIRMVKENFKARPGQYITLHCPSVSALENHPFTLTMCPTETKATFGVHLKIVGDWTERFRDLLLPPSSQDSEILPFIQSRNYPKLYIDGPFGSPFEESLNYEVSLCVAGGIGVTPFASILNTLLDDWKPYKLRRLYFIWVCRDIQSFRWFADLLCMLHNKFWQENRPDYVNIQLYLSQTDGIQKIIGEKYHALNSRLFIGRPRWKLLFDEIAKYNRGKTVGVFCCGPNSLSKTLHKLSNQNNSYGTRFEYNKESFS

[10] = target: NADPH oxidase 5 (Homo sapiens) (UniProt Q96PH1); test: NOX5-dependent H2O2 signal modulators, primary screen, NOX inhibitor project, cell-based, HEK293-NOX5, Amplex Red fluorescence (AID 1161); conditions: HEK293-NOX5, ionomycin, 45 min, higher = more signal
NADPH oxidase 5 (Homo sapiens), sequence (Q96PH1 whole entry, looked up): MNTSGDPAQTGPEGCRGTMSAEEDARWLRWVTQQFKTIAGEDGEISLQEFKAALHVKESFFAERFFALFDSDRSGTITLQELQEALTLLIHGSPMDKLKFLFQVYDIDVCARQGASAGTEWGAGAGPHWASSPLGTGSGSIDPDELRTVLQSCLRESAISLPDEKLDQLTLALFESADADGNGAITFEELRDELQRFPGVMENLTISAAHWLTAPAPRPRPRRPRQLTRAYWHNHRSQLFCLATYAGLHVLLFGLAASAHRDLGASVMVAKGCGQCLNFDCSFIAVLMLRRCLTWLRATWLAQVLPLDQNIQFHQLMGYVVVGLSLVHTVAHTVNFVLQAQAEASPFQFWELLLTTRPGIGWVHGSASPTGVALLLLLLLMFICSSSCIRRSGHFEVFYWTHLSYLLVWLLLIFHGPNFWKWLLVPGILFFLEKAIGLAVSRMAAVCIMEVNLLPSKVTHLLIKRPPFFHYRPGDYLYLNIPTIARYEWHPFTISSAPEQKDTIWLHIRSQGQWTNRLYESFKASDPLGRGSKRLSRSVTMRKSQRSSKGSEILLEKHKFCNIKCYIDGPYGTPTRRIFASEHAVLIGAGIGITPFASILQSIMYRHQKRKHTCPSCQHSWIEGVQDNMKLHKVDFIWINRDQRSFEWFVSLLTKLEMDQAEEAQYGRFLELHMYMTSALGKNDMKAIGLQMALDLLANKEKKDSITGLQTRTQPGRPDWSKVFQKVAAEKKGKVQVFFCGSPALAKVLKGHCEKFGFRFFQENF

Row | SMILES | z-score [1] | composite z-score [2] | z-score [3] | z-score [4] | z-score [5] | z-score [6] | z-score [7] | z-score [8] | z-score [9] | z-score [10]
1 | O=C1O[C@H](c2ccccc2)[C@H](c2ccccc2)N2[C@H]1[C@@H](C(=O)N1CCCCCCC1)[C@]1(C(=O)Nc3ccc(C#CC4(O)CCCCCC4)cc31)[C@H]2c1ccccc1OCCO | -0.0659 (inactive) | 2.87 | 0.707 (inactive) | 0.216 (inactive) | -0.168 (inactive) | 0.614 (inactive) | 0.43 | 0.643 (inactive) | 0.485 (inactive) | 1.56
2 | COc1ccc(C(=O)Nc2cccc(CN3C(=O)[C@@]4(O[C@@H](CC(=O)N(CCO)Cc5ccccc5)[C@H]([Si](C)(C)c5ccc(OC)cc5)[C@H]4C)c4ccccc43)c2)cc1 | 1.23 (inactive) | -0.443 | 12.3 (active) | 0.833 (inactive) | -0.39 (inactive) | -1.31 (inactive) | 1.58 | 0.306 (inactive) | 0.56 (inactive) | 2.08
3 | C=CCC(OC(C)=O)[C@@H]1[C@@H](N(Cc2cccc3ccccc23)C(=O)c2ccc(-c3ccccc3)cc2)c2cc(OCCCO)ccc2N1C(=O)c1ccc(-c2ccccc2)cc1 (stereo not given in full) | -0.883 (inactive) | -0.06 | 0.311 (inactive) | -1.06 (inactive) | -0.942 (inactive) | -0.454 (inactive) | -0.0997 | 0.582 (inactive) | 0.688 (inactive) | 0.296
4 | C=CCNC(=O)[C@H]1[C@@H]2C(=O)O[C@@H](c3ccccc3)[C@@H](c3ccccc3)N2[C@@H](c2ccc(OCCO)cc2)[C@]12C(=O)Nc1ccc(C#CCNC(N)=O)cc12 | -0.0661 (inactive) | 0.0809 | 2.59 (inactive) | 1.36 (inactive) | 1.42 (inactive) | 0.563 (inactive) | 0.326 | 1.91 (inactive) | 0.286 (inactive) | -0.621
5 | C=C(CCCC)C(=O)CC[C@H](OC(C)=O)c1ccc(OCCO)cc1 | 2.2 (inactive) | -0.316 | 11.3 (active) | 0.316 (inactive) | 1.61 (inactive) | -0.623 (inactive) | 2 | -3.16 (inactive) | -1.5 (inactive) | -3.11
6 | O=C1C[C@@](C(=O)NCC(F)(F)F)(c2ccc([N+](=O)[O-])cc2)[C@@H](c2ccc(CO)cc2)N1CC12CC3CC(CC(C3)C1)C2 | -0.0809 (inactive) | 0.282 | 5.86 (inactive) | 0.525 (inactive) | 2.97 (inactive) | -0.092 (inactive) | 2.16 | -0.178 (inactive) | -3.52 (inactive) | -5.17
7 | C=C(COC)C(=O)CC[C@H](OC(C)=O)c1ccc(OCCO)cc1 | 1.5 (inactive) | -0.0984 | 4.92 (inactive) | -1.68 (inactive) | 1.91 (inactive) | -1.85 (inactive) | 0.534 | -2.84 (inactive) | -1.63 (inactive) | -2.22
8 | CC1CC/C=C\[C@H]2OC34C=CCN(C(C)(C)C)C(=O)[C@H]3N(C(CO)C(C)C)C(=O)[C@@H]4C2C(=O)O1 (stereo not given in full) | -0.281 (inactive) | -0.142 | 0.462 (inactive) | 0.451 (inactive) | 0.44 (inactive) | 0.404 (inactive) | -0.248 | 1.31 (inactive) | -0.568 (inactive) | 2.34
9 | O=C1C[C@@](C(=O)NCc2ccccc2)(c2ccc([N+](=O)[O-])cc2)[C@@H](c2ccc(CO)cc2I)N1CC12CC3CC(CC(C3)C1)C2 | 0.832 (inactive) | -0.641 | 8.97 (active) | 1.41 (inactive) | 2.53 (inactive) | 0.301 (inactive) | 2.5 | -1.38 (inactive) | -4.29 (inactive) | -3.82
10 | C=C[C@H](C)[C@H](OC(=O)Nc1ccc(OC)cc1)c1ccc(OCCO)cc1 | 0.566 (inactive) | 0.126 | 12.4 (active) | 1.76 (inactive) | 0.193 (inactive) | 0.746 (inactive) | -0.196 | -0.288 (inactive) | 0.436 (inactive) | -2.19
11 | C=CCC(OC(C)=O)[C@@H]1[C@@H](N(Cc2cccc3ccccc23)C(=O)c2cccc3ccccc23)c2cc(OCCCO)ccc2N1C(=O)c1ccc2ccccc2c1 (stereo not given in full) | 0.0047 (inactive) | -0.333 | 0.529 (inactive) | -0.128 (inactive) | 1.41 (inactive) | 0.0897 (inactive) | 0.914 | -2.77 (inactive) | -1.09 (inactive) | -2.66
